From PubChem
A selection: hits, their analogues and other compounds. The true share with any hit is near 9.2%.
ELG1 repair inh: qHTS screen for small molecules that inhibit ELG1-dependent DNA repair in human embryonic kidney (HEK293T) cells expressing luciferase-tagged ELG1 | hit rate 2.3% among 330,000 | Potency, µM (series often up to 46.1 µM), most hits filed as inhibitors | HEK293T ELG1-luciferase reporter, luminescence, 16 h; DNA damage induced by 5-fluorouridine; note: nearly all actives have a fitted effect of over 55% in size
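DMSO vehicle served as the neutral condition. Each well held 2,000 cells given 5-fluorouridine plus compound; after 16 hr at 37 °C/5% CO2, ONE-Glo was added and luciferase measured 30 min later.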
Rab9 prom act: qHTS Assay for Rab9 Promoter Activators; Huh7 Rab9 promoter-luciferase reporter, luminescence, 24 h; Potency, µM (top dose mostly 9.22 µM), hits mostly activators; hit rate 2.8% among 320,000; note: nearly all actives have a fitted effect of over 60% in size
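Quantitative HTS format; Huh7 Rab9-luciferase reporter cells (1500/well) receive compound 2 h post-plating, incubate 24 h at 37 °C, then get luciferase reagent for 10 min before luminescence reading.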
NPC1 prom act: qHTS Assay for NPC1 Promoter Activators; Huh7 NPC1 promoter luciferase reporter, 24 h; AID 485313, 2010; hit rate 2.4% among 320,000; Potency, µM (titrated, usually from 9.22 µM), hits mostly activators; note: nearly all actives have a fitted effect of over 60% in size
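In 1536-well qHTS, Huh7 cells harboring an NPC1 promoter–luciferase construct received compound for 24 h; activation was quantified by luminescence following luciferase reagent addition.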
SMN2 splice up: qHTS Assay for Enhancers of SMN2 Splice Variant Expression | HEK293 SMN2-luciferase splicing reporter, luminescence, 30-36 h | Potency, µM (series often up to 46.1 µM), actives largely listed as activators | hit rate 2.8% among 210,000 | AID 1458, 2008; note: nearly all actives have a fitted effect of over 55% in size
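HEK293 cells carry an SMN2 minigene-luciferase reporter in which exon 7 inclusion puts luciferase in frame. Cells were seeded at 2000 cells/well, attached for 10-12 hours, then exposed to compounds for 30-36 hours at 37C before ONE-Glo luminescence.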
FLuc counter: qHTS profiling assay for firefly luciferase inhibitor/activator using purifed enzyme and Km concentrations of substrates (counterscreen for miR-21 project); purified FLuc, Km substrates, luminescence inhibition; AID 588342, 2011; Potency, µM (series often up to 57.5 µM), usual class: inhibitors; hit rate 6.9% among 360,000; Luciferin 4-monooxygenase (Photinus pyralis), P08659; note: nearly all actives have a fitted effect of over 55% in size
Target sequence (P08659 whole entry, looked up): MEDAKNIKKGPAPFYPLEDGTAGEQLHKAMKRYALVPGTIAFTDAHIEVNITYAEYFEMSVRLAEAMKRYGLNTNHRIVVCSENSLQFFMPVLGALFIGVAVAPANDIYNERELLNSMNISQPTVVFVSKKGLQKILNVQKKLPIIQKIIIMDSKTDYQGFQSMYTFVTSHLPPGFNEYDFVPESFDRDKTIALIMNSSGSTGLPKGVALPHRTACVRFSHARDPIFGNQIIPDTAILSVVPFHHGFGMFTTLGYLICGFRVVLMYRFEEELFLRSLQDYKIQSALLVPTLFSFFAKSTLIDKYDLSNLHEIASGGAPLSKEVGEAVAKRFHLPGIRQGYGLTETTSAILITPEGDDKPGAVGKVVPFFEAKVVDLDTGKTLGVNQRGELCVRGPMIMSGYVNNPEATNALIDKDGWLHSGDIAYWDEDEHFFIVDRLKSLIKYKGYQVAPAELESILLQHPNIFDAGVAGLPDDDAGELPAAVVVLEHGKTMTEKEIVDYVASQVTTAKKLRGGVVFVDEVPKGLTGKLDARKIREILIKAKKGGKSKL
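Biochemical qHTS of compounds, final roughly 60 µM downward over six points, against 10 nM purified firefly luciferase using Km concentrations of substrates (10 uM D-luciferin, 10 uM ATP) in Tris acetate pH 7.5 buffer; luminescence output.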
ELG1 genotoxic: qHTS screen for small molecules that induce genotoxicity in human embryonic kidney (HEK293T) cells expressing luciferase-tagged ELG1 | HEK293T ELG1-luciferase reporter, luminescence, 16 h | Potency, µM (highest dose often 46 µM), hits mostly activators | hit rate 1.3% among 330,000; note: nearly all actives have a fitted effect of over 60% in size
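Step 1: seed 2,000 HEK293T ELG1-luciferase cells per well. Step 2: add compound or DMSO, incubate 16 hr at 37 °C. Step 3: ONE-Glo, 30 min at room temperature, read luminescence.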
Numbers stand for hits. Calls come from the whole dose curve; as a rule, active = well fitted curve in the direction sought with a large enough effect; inconclusive = small, poorly fitted or top-dose-only effect, or another doubt; inactive = no such curve, though single readings can be large; an effect the other way counts as inactive or inconclusive.

For COc1ccc(NC(=S)NC(NC(=O)c2cccc(Cl)c2)C(Cl)(Cl)Cl)c([N+](=O)[O-])c1 (stereo not drawn) the results were ELG1 repair inh 16µM, Rab9 prom act inactive, NPC1 prom act inactive, SMN2 splice up inactive, FLuc counter inactive and ELG1 genotoxic inactive.
For CCCCCOc1ccc(Cl)cc1CN1CCOCC1 the results were ELG1 repair inh inconclusive, Rab9 prom act inconclusive, NPC1 prom act inactive, SMN2 splice up inactive, FLuc counter 15µM and ELG1 genotoxic 21µM.
Screening Cc1ccc(NC(=O)COc2ccc3oc4c(c3c2)CCCC4)c(C)c1 returned SMN2 splice up inactive and FLuc counter inactive.
For Cc1cc(C(=O)COc2cccnc2[N+](=O)[O-])c(C)n1-c1ccccc1 the results were ELG1 repair inh inconclusive, Rab9 prom act inactive, NPC1 prom act inactive, SMN2 splice up inactive, FLuc counter 2.7µM and ELG1 genotoxic inactive.
COC(=O)c1sccc1NC(=O)Nc1ccc(OC)c(OC)c1 was read as ELG1 repair inh inactive, Rab9 prom act inactive, NPC1 prom act inactive, FLuc counter inconclusive and ELG1 genotoxic inactive.
`COc1ccc(/C=C/C(=O)c2c(C)cc(C)[nH]c2=O)c2ccccc12` gave ELG1 repair inh inconclusive, Rab9 prom act inactive, NPC1 prom act inactive, FLuc counter inactive and ELG1 genotoxic inactive.
CCc1ccc(/C=N/NC(=O)c2nnn(-c3nonc3N)c2C(C)C)cc1 was read as ELG1 repair inh inactive, Rab9 prom act inactive, NPC1 prom act inactive, FLuc counter 2.4µM and ELG1 genotoxic inactive.
`COC(=O)c1sccc1NC(=O)CNC(=O)c1ccccc1` gave ELG1 repair inh inactive, Rab9 prom act inactive, NPC1 prom act inactive, SMN2 splice up inactive, FLuc counter inactive and ELG1 genotoxic inactive.
Screening COc1cc(N=c2ssnc2Cl)c(OC)cc1Cl returned ELG1 repair inh inconclusive, Rab9 prom act inactive, NPC1 prom act inactive, SMN2 splice up inactive, FLuc counter 17µM and ELG1 genotoxic inactive.
`O=S(=O)(Cc1ccccc1)N1CCN(Cc2ccc(Br)cc2)CC1` gave ELG1 repair inh inconclusive, Rab9 prom act inactive, NPC1 prom act inconclusive, FLuc counter inconclusive and ELG1 genotoxic 16µM.
For CC(=O)N(/N=C1\Sc2ccccc2C1=O)c1ccccc1 the results were ELG1 repair inh inconclusive, Rab9 prom act inactive, NPC1 prom act inactive, SMN2 splice up 14.1µM, FLuc counter inconclusive and ELG1 genotoxic inconclusive.
For Cc1cccc(NC(=O)Nc2cccs2)c1C the results were SMN2 splice up inactive and FLuc counter inconclusive.
Screening CC(C)/C=N/Nc1nc(-c2ccc(Br)cc2)cs1 returned ELG1 repair inh inconclusive, Rab9 prom act inconclusive, NPC1 prom act inconclusive, SMN2 splice up inactive, FLuc counter 7.6µM and ELG1 genotoxic inconclusive.
For CC(C)(C)c1ccc(C(=O)Oc2ccc3c(c2)OCC3=O)cc1 the results were ELG1 repair inh inactive, Rab9 prom act inactive, NPC1 prom act inactive, SMN2 splice up inactive, FLuc counter 2.7µM and ELG1 genotoxic inactive.
Screening CC(=O)Oc1cc(-c2coc3cc(OC(C)=O)c(OC(C)=O)c(OC(C)=O)c3c2=O)cc(OC(C)=O)c1OC(C)=O returned SMN2 splice up inactive.
`Cc1nc(-c2ccc(O)c(O)c2)cs1` gave ELG1 repair inh inconclusive, Rab9 prom act inactive, NPC1 prom act inactive, SMN2 splice up inactive, FLuc counter inactive and ELG1 genotoxic inactive.
Screening O=C(COc1ccc(S(=O)(=O)NC2CCCCC2)cc1)N1CCN(c2ccc(F)cc2)CC1 returned ELG1 repair inh 9.2µM, Rab9 prom act inactive, NPC1 prom act inactive, SMN2 splice up inactive, FLuc counter inactive and ELG1 genotoxic inactive.
`CC(C)[C@H](NC(=O)N1c2ccccc2NC(=O)[C@@H]1C(C)C)C(=O)N[C@@H](Cc1c[nH]c2ccccc12)C(=O)O` gave ELG1 repair inh inactive, Rab9 prom act inactive, NPC1 prom act inactive, FLuc counter inactive and ELG1 genotoxic inactive.
For CC(C)(C)c1ccc(/C=N/OCC(=O)NCc2ccccc2)cc1 the results were ELG1 repair inh inconclusive, Rab9 prom act inactive, NPC1 prom act inactive, SMN2 splice up inactive, FLuc counter 16.9µM and ELG1 genotoxic inactive.
For O=c1c(-c2nc3ccccc3o2)c2oc3ccccc3n2c2ccccc12 the results were ELG1 repair inh 5.17µM, Rab9 prom act inactive, NPC1 prom act inactive, SMN2 splice up inactive, FLuc counter inconclusive and ELG1 genotoxic inactive.
Screening O=C(Nc1nc(-c2ccccn2)cs1)c1ccccc1-n1cnnn1 returned ELG1 repair inh 2.6µM, Rab9 prom act inactive, NPC1 prom act inactive, FLuc counter inconclusive and ELG1 genotoxic inactive.
CCS(=O)(=O)c1nc(S(=O)(=O)c2ccc(Cl)cc2)c(NCCN2CCOCC2)s1 was read as ELG1 repair inh inactive, Rab9 prom act inactive, NPC1 prom act inactive, FLuc counter inactive and ELG1 genotoxic inactive.
Screening O=C(c1ccc2ccccc2n1)N1CCN(Cc2c(F)cccc2Cl)CC1 returned ELG1 repair inh inactive, Rab9 prom act inactive, NPC1 prom act inactive, FLuc counter inactive and ELG1 genotoxic inactive.
COC(=O)c1c(NC(=O)CN2CCCc3ccccc32)sc(C)c1C was read as ELG1 repair inh inactive, Rab9 prom act inactive, NPC1 prom act inactive, SMN2 splice up inactive, FLuc counter inactive and ELG1 genotoxic inactive.
Screening COCCN1C(=O)N[C@@H](CCc2ccccc2)C(C(=O)OC)=C1C returned SMN2 splice up inactive.
COc1ccc(OCCSc2ncn[nH]2)cc1 was read as ELG1 repair inh inconclusive, Rab9 prom act inconclusive, NPC1 prom act inconclusive, FLuc counter 13.5µM and ELG1 genotoxic inactive.
`COc1ccc2c(c1)CC(C(=O)Nc1cc(OC)c(OC)c(OC)c1)CO2` (stereo not drawn) gave FLuc counter inactive.
